Among the data in PubChem BioAssay (Tox21) are Potency values, retold here.

Test [1] in a line: qHTS assay to identify small molecule antagonists of the glucocorticoid receptor (GR) signaling pathway - cell viability counter screen (AID 720693). Also: nearly all actives have a fitted effect of over 55% in size. Also: potency is read from the fitted curve at half-maximal effect.
Test [2] in a line: qHTS assay for identifying genotoxic compounds that show differential cytotoxicity against isogenic chicken DT40 cell lines with known DNA damage response pathways - wild type cell line (AID 743012). Also: nearly all actives have a fitted effect of over 60% in size. Also: potency is read from the fitted curve at half-maximal effect. Summed up: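 CellTiter-Glo luminescence readout of viability in wild type DT40 cells after 40 h compound exposure at 37 C/5% CO2; 300 cells/well; reagent incubated 30 min at room temperature before reading.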
In general terms: In qHTS, concentration-response curves come from the screen itself.

Test [3] in a line: qHTS assay for identifying genotoxic compounds that show differential cytotoxicity against isogenic chicken DT40 cell lines with known DNA damage response pathways - Rad54/Ku70 mutant cell line (AID 743015). Also: nearly all actives have a fitted effect of over 60% in size. Also: potency is read from the fitted curve at half-maximal effect.
Test [4] in a line: qHTS assay to identify small molecule antagonists of the androgen receptor (AR) signaling pathway - cell viability counter screen (AID 743033; also: nearly all actives have a fitted effect of over 45% in size; also: potency is read from the fitted curve at half-maximal effect).
The nature of test [5]: qHTS assay to identify small molecule antagonists of the androgen receptor (AR) signaling pathway using the MDA cell line - cell viability counter screen (AID 743041; also: nearly all actives have a fitted effect of over 45% in size; also: potency is read from the fitted curve at half-maximal effect). The method in brief:
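In this qHTS counter assay, fluorescence intensity after CellTiter-Fluor addition indicated viability of MDA-kb2 AR-luc cells given compounds and R1881 for 16 h at 37C.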

Test [6] is described as follows: qHTS assay to identify small molecule antagonists of the thyroid receptor (TR) signaling pathway - cell viability counter screen (AID 743064). Also: nearly all actives have a fitted effect of over 50% in size. Also: potency is read from the fitted curve at half-maximal effect. Summed up: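 Fluorescence from CellTiter-Fluor, added after 23.5 h exposure at 37 °C, reported viability of GH3.TRE-Luc cells co-treated with compound and 1 nM T3. Measured in the same wells as the luciferase TR readout.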

Test [7] addresses Estrogen receptor (Homo sapiens) (UniProt P03372). The test is described as follows: qHTS assay to identify small molecule antagonists of the estrogen receptor alpha (ER-alpha) signaling pathway (AID 743069; active = well fitted curve in the direction sought with a large enough effect in the signal ratio in the repeat runs, not every such curve was filed as active; inconclusive = weak or mixed curves, or effect the other way; inactive = no such curve, though single readings can be large or run the other way; the % refers to the signal ratio; also: potency is read from the fitted curve at half-maximal effect). Summed up:
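A 17beta-estradiol challenge was applied right after compound transfer to ER-alpha-UAS-bla HEK293 cells previously kept in charcoal-stripped serum. Plates stood 18 hr at 37C and 5% CO2; fluorescence was read following 2 hr FRET substrate loading at room temperature.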

Test [8] can be described thus: qHTS assay to identify small molecule antagonists of the estrogen receptor alpha (ER-alpha) signaling pathway - cell viability counter screen (AID 743074; calls by dose curve;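 also: HEK293 cells carrying ER-alpha-UAS-bla reporter stimulated with 17beta-estradiol; nearly all actives have a fitted effect of over 45% in size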).
Test [9] addresses Estrogen receptor (Homo sapiens) (UniProt P03372). The experiment in a line: qHTS assay to identify small molecule agonists of the estrogen receptor alpha (ER-alpha) signaling pathway (AID 743075; calls by dose curve;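 also: HEK293 GripTite cells with ER-alpha and UAS-driven beta-lactamase reporter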).
Test [10] shares this target. The experiment in a line: qHTS assay to identify small molecule agonists of the estrogen receptor alpha (ER-alpha) signaling pathway using the BG1 cell line (AID 743079). Also: nearly all actives have a fitted effect of over 20% in size.
A short description of test [11]: qHTS assay to identify small molecule antagonists of the estrogen receptor alpha (ER-alpha) signaling pathway using the BG1 cell line (AID 743080; calls by dose curve;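 also: BG1 cells stimulated with 17beta-estradiol alongside compound; series mostly up to about 70 µM; nearly all actives have a fitted effect of over 25% in size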). The method in brief:
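Endogenous full-length ER-alpha in BG1-Luc-4E2 cells drives a stably integrated 4×ERE luciferase gene; compounds were tested against 17beta-estradiol over 21.5 h, with luminescence and multiplexed viability fluorescence recorded.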

Test [12] is described as follows: qHTS assay to identify small molecule antagonists of the estrogen receptor alpha (ER-alpha) signaling pathway using the BG1 cell line - cell viability counter screen (AID 743081).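 Also: compound given together with 17beta-estradiol as the ER stimulus; nearly all actives have a fitted effect of over 45% in size.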 Also: potency is read from the fitted curve at half-maximal effect.
Test [13] addresses Aromatase (Homo sapiens) (UniProt P11511). The experiment in a line: qHTS assay to identify aromatase inhibitors (AID 743083). Also: nearly all actives have a fitted effect of over 55% in size. Also: potency is read from the fitted curve at half-maximal effect.
Test [14] has as its target Androgen receptor (Homo sapiens) (UniProt P10275). The experiment in a line: qHTS assay to identify small molecule antagonists of the androgen receptor (AR) signaling pathway (AID 743035; active = well fitted inhibition curve with a large enough effect in the signal ratio in the repeat runs, not every such curve was filed as active; inconclusive = weak or mixed curves, or effect the other way; inactive = no such curve, though single readings can be large or run the other way; the % refers to the signal ratio). The method in brief: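 AR-bla HEK293 reporter cells; 4 h settle at 37C/5% CO2; compound + R1881 agonist, 16 h at 37C; LiveBLAzer B/G FRET substrate 2 h RT; fluorescence intensity read. qHTS format.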

Test [15] shares this target. The experiment in a line: qHTS assay to identify small molecule agonists of the androgen receptor (AR) signaling pathway (AID 743036; active = well fitted activation curve with a large enough effect in the signal ratio in the repeat runs, with a control signal flat, not every such curve was filed as active; inconclusive = weak or mixed curves, or effect the other way; inactive = no such curve, though single readings can be large or run the other way; the % refers to the signal ratio). Summed up: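 Fluorescence from a beta-lactamase FRET substrate served as read-out in AR-UAS-bla GripTite HEK293 cells. Cells were treated with DMSO-dissolved compounds for 16 h at 37C, then with LiveBLAzer B/G substrate for 2 h at room temperature.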

Test [16] shares this target. The experiment in a line: qHTS assay to identify small molecule agonists of the androgen receptor (AR) signaling pathway using the MDA cell line (AID 743040; also: nearly all actives have a fitted effect of over 20% in size). The method in brief: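 Cell-based luciferase reporter: MDA-kb2, MMTV promoter (AR + GR response elements). 16 h compound exposure at 37C; ONE-Glo, 30 min RT, luminescence.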
The target is the same in test [17]. The test is described as follows: qHTS assay to identify small molecule antagonists of the androgen receptor (AR) signaling pathway using the MDA cell line (AID 743042; also: nearly all actives have a fitted effect of over 55% in size). The method in brief:
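MDA-kb2 cells (human breast carcinoma, stably carrying an MMTV-luciferase reporter responsive to AR and GR) were plated at 3,000 cells/well and preincubated 5 hr at 37C, then given compound plus R1881 agonist for 16 h. ONE-Glo luminescence was read.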

Test [18] is described as follows: qHTS assay to identify small molecule antagonists of the thyroid receptor (TR) signaling pathway (AID 743065). Also: nearly all actives have a fitted effect of over 55% in size. Also: potency is read from the fitted curve at half-maximal effect. The method in brief: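 GH3.TRE-Luc rat pituitary cells carrying two TR response elements driving luciferase were plated for 4 h, given compound plus 1 nM T3 (final), and incubated 23.5 h at 37 C. ONE-Glo luminescence measured reporter inhibition; CellTiter-Fluor fluorescence tracked cytotoxicity.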

The subject of test [19] is thyroid hormone receptor (rat, GH3 cells). The test is described as follows: qHTS assay to identify small molecule agonists of the thyroid receptor (TR) signaling pathway (AID 743066; calls by dose curve; also: potency is read from the fitted curve at half-maximal effect).
Test [20] can be described thus: qHTS assay for identifying genotoxic compounds that show differential cytotoxicity against isogenic chicken DT40 cell lines with known DNA damage response pathways - Rev3 mutant cell line (AID 743014). Also: nearly all actives have a fitted effect of over 55% in size. Also: potency is read from the fitted curve at half-maximal effect.

“And” between values parts separate entries of the source, which are not always exact repeats. Equal values may be shown once. The source made the active and inactive calls. Unless noted, calls follow the shape of the dose curve; as a rule, active = well fitted curve in the direction sought with a large enough effect in the repeat runs; inconclusive = weak or mixed curves; inactive = no such curve, though single readings can be large; an effect the other way counts as inactive or inconclusive.

Sequence of Androgen receptor (Homo sapiens) (P10275 whole entry, looked up): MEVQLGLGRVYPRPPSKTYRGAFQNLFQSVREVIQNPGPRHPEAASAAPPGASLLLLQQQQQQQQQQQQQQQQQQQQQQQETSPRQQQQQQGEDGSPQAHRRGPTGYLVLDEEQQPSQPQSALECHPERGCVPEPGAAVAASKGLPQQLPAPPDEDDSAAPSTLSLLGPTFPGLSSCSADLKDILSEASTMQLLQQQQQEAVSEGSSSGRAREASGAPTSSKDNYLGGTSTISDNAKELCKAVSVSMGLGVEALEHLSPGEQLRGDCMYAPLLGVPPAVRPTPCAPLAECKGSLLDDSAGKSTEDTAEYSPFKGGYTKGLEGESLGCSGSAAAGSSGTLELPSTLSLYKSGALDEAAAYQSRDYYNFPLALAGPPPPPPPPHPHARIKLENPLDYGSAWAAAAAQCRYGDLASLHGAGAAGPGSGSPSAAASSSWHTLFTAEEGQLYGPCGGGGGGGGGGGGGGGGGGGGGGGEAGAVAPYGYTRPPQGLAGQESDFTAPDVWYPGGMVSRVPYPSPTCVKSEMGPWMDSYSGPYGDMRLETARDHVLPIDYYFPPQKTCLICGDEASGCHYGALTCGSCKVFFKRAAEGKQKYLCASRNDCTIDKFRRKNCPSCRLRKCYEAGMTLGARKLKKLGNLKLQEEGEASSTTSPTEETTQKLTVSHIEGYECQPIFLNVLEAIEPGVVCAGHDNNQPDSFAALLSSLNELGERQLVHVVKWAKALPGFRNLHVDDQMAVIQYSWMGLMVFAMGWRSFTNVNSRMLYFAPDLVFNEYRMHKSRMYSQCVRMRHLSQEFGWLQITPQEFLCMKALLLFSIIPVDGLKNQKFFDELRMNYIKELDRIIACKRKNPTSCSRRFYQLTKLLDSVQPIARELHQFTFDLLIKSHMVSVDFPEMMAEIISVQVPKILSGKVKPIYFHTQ
Sequence of Aromatase (Homo sapiens) (P11511 whole entry, looked up): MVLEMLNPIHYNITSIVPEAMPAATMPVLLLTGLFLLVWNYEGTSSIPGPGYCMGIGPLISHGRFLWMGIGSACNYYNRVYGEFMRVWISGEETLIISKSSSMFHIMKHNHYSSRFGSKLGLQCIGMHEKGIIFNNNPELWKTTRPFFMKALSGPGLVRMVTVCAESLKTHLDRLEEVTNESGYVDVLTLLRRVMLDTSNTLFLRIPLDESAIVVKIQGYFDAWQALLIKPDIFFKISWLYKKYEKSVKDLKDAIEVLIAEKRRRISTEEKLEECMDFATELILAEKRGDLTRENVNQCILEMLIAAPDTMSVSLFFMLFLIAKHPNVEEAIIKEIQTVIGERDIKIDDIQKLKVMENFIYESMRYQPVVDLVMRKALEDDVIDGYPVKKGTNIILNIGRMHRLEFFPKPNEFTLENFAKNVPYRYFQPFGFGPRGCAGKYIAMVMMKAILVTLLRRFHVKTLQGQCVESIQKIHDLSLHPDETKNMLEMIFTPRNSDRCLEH
Sequence of Estrogen receptor (Homo sapiens) (P03372 whole entry, looked up): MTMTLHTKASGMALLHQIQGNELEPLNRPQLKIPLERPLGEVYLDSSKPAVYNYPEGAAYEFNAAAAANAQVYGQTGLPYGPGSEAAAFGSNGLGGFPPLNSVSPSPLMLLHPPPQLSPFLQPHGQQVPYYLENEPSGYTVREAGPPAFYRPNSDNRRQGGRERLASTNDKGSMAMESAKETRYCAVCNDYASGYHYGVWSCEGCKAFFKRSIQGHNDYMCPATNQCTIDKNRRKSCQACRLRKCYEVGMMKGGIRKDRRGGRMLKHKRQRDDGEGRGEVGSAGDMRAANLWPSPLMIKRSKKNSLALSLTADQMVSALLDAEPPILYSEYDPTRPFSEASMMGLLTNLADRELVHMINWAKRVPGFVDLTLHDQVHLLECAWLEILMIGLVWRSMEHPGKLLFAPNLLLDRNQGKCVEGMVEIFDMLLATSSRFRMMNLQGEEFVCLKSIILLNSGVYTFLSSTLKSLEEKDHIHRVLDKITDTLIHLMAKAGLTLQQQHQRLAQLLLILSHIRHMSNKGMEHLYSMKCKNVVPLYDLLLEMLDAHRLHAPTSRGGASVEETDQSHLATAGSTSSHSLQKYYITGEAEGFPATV

As for `CN1C[C@H]2c3ccccc3Oc3ccc(Cl)cc3[C@@H]2C1`, the Potency result in test [1], in [4], in [5], in [7], in test [8] and in test [9] was “inactive” throughout. Moreover, the Potency result in test [10], in test [11] and in [12] was “inactive” each time. The figures for the Potency in [2], in test [3] and in test [6] were 26.6 µM (active), 29.8 µM (active) and 15 µM (active), respectively.
As to `C[Si](C)(CCCN)O[Si](C)(C)CCCN`, the Potency entry in test [1], in test [2], in [4], in test [5], in test [6] and in test [7] was “inactive” in each case. Also, the Potency result in [8], in test [9], in test [10], in [11] and in [13] was “inactive” each time.
With `O=[N+]([O-])c1ccc(NCCO)c(OCCO)c1`, the Potency entry in test [1], in [2], in test [4], in test [14], in test [15] and in test [16] was “inactive” throughout. Besides, the Potency entry in test [17], in test [18] and in test [19] was “inactive” each time. The Potency in test [5] was 54.5 µM (active); in [12], 68.7 µM (active); in test [13], 17.2 µM (active).
`Cc1oc(-c2ccccc2)nc1CCOc1cccc2c1ccn2CCC(=O)O`: the Potency result in [1], in test [2], in test [4], in [5], in test [19] and in test [8] was “inactive” throughout. Also, the Potency result in test [9], in [10], in test [11], in test [12] and in test [13] was “inactive” in each case.
As for `O=C(O)c1ccccc1Cl`, the Potency result in test [1], in [2], in test [20], in test [5], in [18] and in test [19] was “inactive” in each case. The Potency result in test [8], in test [12] and in [13] was “inactive” each time.
Turning to `OC(C#CCN1CCCC1)(c1ccccc1)c1ccccc1`, the Potency result in test [1], in [5], in test [19], in test [8] and in test [13] was “inactive” in each case. Further, the Potency in test [2] was 23.7 µM (active); in test [3] it was 26.6 µM (active).
`Cc1cc(N)c2cc(NC(=O)Nc3ccc4nc(C)cc(N)c4c3)ccc2n1`: the Potency entry in test [1], in test [4], in test [15], in test [16], in [19] and in [8] was “inactive” each time. Further, the Potency entry in test [12] and in test [13] was “inactive” in each case. For the same compound, the Potency was 21.1 µM (active) in test [20], 16.8 µM (active) in [3], 29.8 µM (active) in test [6] and 29.8 µM (active) in test [18].
For the compound `CN(C)C(=O)NC1(c2ccccc2)CCN(CC[C@@]2(c3ccc(F)c(F)c3)CN(C(=O)c3ccccc3)CCO2)CC1`, the Potency entry in test [1], in test [4], in [5], in test [8] and in test [13] was “inactive” in each case. Moreover, the Potency in [20] was 25.3 µM (active); in test [3] it was 28.4 µM (active); in test [6], 31.9 µM (active); in test [18] it was 56.7 µM (active).
For the compound `O=C1OC(=O)C2C3C=CC(C3)C12` (configuration not stated), the Potency entry in [1], in test [20], in test [3], in test [4], in test [5] and in [6] was “inactive” in each case. Also, the Potency entry in test [18], in test [19], in test [8], in [12] and in [13] was “inactive” in each case.
In the case of `C=CC(=O)OCCOCCOCCOCCOC(=O)C=C`, the Potency is 49.2 µM (active) and 48.5 µM (active) in [1]; 8.68 µM (active) and 6.06 µM (active) in [20]; 12.3 µM (active) and 9.6 µM (active) in test [3]; 24.7 µM (active) in test [4]; 30.4 µM (active) in test [5]; 15.4 µM (active) and 17.1 µM (active) in [6]. For the same compound, the Potency in test [18] was 15.4 µM (active) and 27.1 µM (active); in test [7], 62 µM [inconclusive] (active) and 61.1 µM [inconclusive] (active); in [12], 61.4 µM (active); in [13], 15.4 µM (active) and 17.1 µM (active). Moreover, the Potency result in test [19], in [8] and in test [9] was “inactive” in each case.
Take `CC(C)=CCC/C(C)=C/CC/C(C)=C/CO`: the Potency entry in test [1], in [5], in test [19], in test [8] and in test [12] was “inactive” throughout. For the same compound, the figures for the Potency in test [2], in test [20] and in test [18] were 34.4 µM (active), 54.5 µM (active) and 61.1 µM (active), respectively.
As for `CCNc1cc(O)ccc1C`, the Potency entry in test [1], in [2], in [3], in test [4], in [5] and in test [6] was “inactive” in each case. Besides, the Potency result in [18], in test [19], in test [7], in [8], in [9] and in test [10] was “inactive” each time. The Potency result in [11], in test [12] and in test [13] was “inactive” throughout.
In the case of `OCCNCc1ccccc1`, the Potency result in [1], in [20], in [3], in test [4], in test [14] and in test [15] was “inactive” in each case. The Potency entry in test [16], in test [5], in test [17], in test [6], in test [18] and in test [19] was “inactive” throughout. For the same compound, the Potency result in test [7], in test [8], in [9], in test [10], in test [11] and in [12] was “inactive” each time. In addition, the Potency entry in test [13] was “inactive”.
In the case of `CC(=O)c1ccc2c(c1)N(CCCN(C)C)c1ccccc1S2`, the Potency result in test [1], in test [4], in [5], in test [7], in test [8] and in test [9] was “inactive” throughout. Besides, the Potency entry in test [10], in test [11] and in [12] was “inactive” in each case. Also, the Potency in test [2] is 12.7 µM (active); in [6], 10.1 µM (active); in test [18], 10.1 µM (active).
In the case of `C=CC1CC2C=CC1C2` (configuration not stated), the Potency entry in [1], in [2], in test [20], in test [5], in [18] and in test [19] was “inactive” in each case. For the same compound, the Potency result in test [7], in test [8], in test [9], in [10], in test [11] and in test [12] was “inactive” in each case. In test [13], the Potency result was “inactive”.
Take `C[C@@H](c1ncncc1F)C(O)(Cn1cncn1)c1ccc(F)cc1F` (some centres not stated): the Potency entry in test [1], in test [20], in test [3], in test [4], in [14] and in test [16] was “inactive” throughout. Further, the Potency result in [5], in [17], in test [6], in test [18], in test [19] and in [7] was “inactive” each time. The Potency result in test [9], in test [10], in test [11], in test [12] and in test [13] was “inactive” each time.
Turning to `NCC(=O)CCC(=O)O`, the Potency entry in test [1], in test [20], in [3], in test [4], in test [5] and in [6] was “inactive” in each case. Further, the Potency result in test [18], in test [7], in test [8], in [9], in [10] and in [11] was “inactive” in each case. Besides, the Potency result in test [12] and in [13] was “inactive” in each case. The Potency in [19] is 26.6 µM (active).
For the compound `O=C(NCCO[N+](=O)[O-])c1cccnc1`, the Potency result in test [1], in test [2], in test [3], in test [4], in [5] and in [6] was “inactive” throughout. For the same compound, the Potency result in test [18], in [19], in [8], in test [12] and in [13] was “inactive” each time.
